About 410 targets per protein were measured; listed, in parts, are those with the strongest signals and a random draw of the rest.
Tests used:
Assay in all cases: glycan array binding signal (z-score within array); higher = stronger binding
Settings in all cases: glycan notation: IUPAC condensed, linker removed
[1] = target: GlcNAc(b1-6)Gal(b1-4)GlcNAc
Outline: (§1)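 The binding signal is a Z-score computed within each array and averaged over linkers. Arrays of the same protein sequence at different concentrations or buffers were also averaged together. Data originate from 3228 arrays in the Consortium for Functional Glycomics database, kept only where the protein sequence was available.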

[2] = target: Kdn(a2-3)Gal(b1-4)[Fuc(a1-3)]GlcNAc
Outline: as §1

Kdn(a2-6)Gal(b1-4)GlcNAc = target: Kdn(a2-6)Gal(b1-4)GlcNAc
Outline: as §1

[3] = target: Man(a1-2)Man(a1-3)[Man(a1-6)]Man(a1-6)[Man(a1-2)Man(a1-3)]Man(b1-4)GlcNAc(b1-4)GlcNAc
Outline: as §1

[4] = target: Man(a1-2)Man(a1-6)[Man(a1-3)]Man(a1-6)[Man(a1-2)Man(a1-2)Man(a1-3)]Man(b1-4)GlcNAc(b1-4)GlcNAc
Outline: as §1

Man(a1-6)Man = target: Man(a1-6)Man
Outline: as §1

[5] = target: Neu5Ac(a2-3)Gal(b1-3)GalNAc
Outline: as §1

[6] = target: Neu5Ac(a2-3)Gal(b1-4)GlcNAc(b1-3)Gal(b1-4)GlcNAc(b1-3)Gal(b1-4)GlcNAc(b1-2)Man(a1-3)[Neu5Ac(a2-3)Gal(b1-4)GlcNAc(b1-3)Gal(b1-4)GlcNAc(b1-3)Gal(b1-4)GlcNAc(b1-2)Man(a1-6)]GalNAc
Outline: as §1

[7] = target: Neu5Ac(a2-3)Gal(b1-4)GlcNAc(b1-6)[Gal(b1-3)]GalNAc
Outline: as §1

[8] = target: Neu5Ac(a2-3)Gal(b1-4)GlcNAc(b1-6)[Neu5Ac(a2-3)Gal(b1-3)]GalNAc
Outline: as §1

Neu5Ac(a2-6)Gal = target: Neu5Ac(a2-6)Gal
Outline: as §1

[9] = target: Neu5Ac(a2-6)Gal(b1-4)GlcNAc(b1-2)Man(a1-3)[Gal(b1-4)GlcNAc(b1-2)Man(a1-6)]Man(b1-4)GlcNAc(b1-4)GlcNAc
Outline: as §1

[10] = target: Neu5Ac(a2-6)Gal(b1-4)GlcNAc(b1-2)Man(a1-6)[Gal(b1-4)GlcNAc(b1-2)Man(a1-3)]Man(b1-4)GlcNAc(b1-4)GlcNAc
Outline: as §1

[11] = target: Neu5Ac(a2-6)Gal(b1-4)GlcNAc(b1-3)GalNAc
Outline: as §1

[12] = target: Neu5Gc(a2-3)Gal(b1-4)[Fuc(a1-3)]GlcNAc
Outline: as §1

B1: AT5G17240(42) (Arabidopsis thaliana), Q6NQJ8 (protein)
chain: MDLEHQTMETFLRWAAEIGISDSIDSSRFRDSCLGHSLSVSDFPDAGGRGLGAARELKKGELVLKVPRKALMTTESIIAKDLKLSDAVNLHNSLSSTQILSVCLLYEMSKEKKSFWYPYLFHIPRDYDLLATFGNFEKQALQVEDAVWATEKATAKCQSEWKEAGSLMKELELKPKFRSFQAWLWASATISSRTLHVPWDSAGCLCPVGDLFNYDAPGDYSNTPQGPESANNVEEAGLVVETHSERLTDGGFEEDVNAYCLYARRNYQLGEQVLLCYGTYTNLELLEHYGFMLEENSNDKVFIPLETSLFSLASSWPKDSLYIHQDGKLSFALISTLRLWLIPQSQRDKSVMRLVYAGSQISVKNEILVMKWMSEKCGSVLRDLPTSVTEDTVLLHNIDKLQDPELRLEQKETEAFGSEVRAFLDANCLWDVTVLSGKPIEFSRKTSRMLSKWRWSVQWRLSYKRTLADCISYCNEKMNNLLGTQDRLRDL
For B1, which “glycan array binding signal (z-score)” value [1] is on record?
Its value is 1.88.

What about the “glycan array binding signal (z-score)” value [2] of the same binder?
The value was -0.336.

And the “glycan array binding signal (z-score)” value (Kdn(a2-6)Gal(b1-4)GlcNAc)?
The value was -0.164.

And the “glycan array binding signal (z-score)” value [3]?
Its value is 0.607.

And the “glycan array binding signal (z-score)” value [4]?
Its value is -0.172.

And the “glycan array binding signal (z-score)” value (Man(a1-6)Man)?
The value was 0.232.

What about the “glycan array binding signal (z-score)” value [5] of the same binder?
The value was -0.438.

What about the “glycan array binding signal (z-score)” value [6] of the same binder?
The value was 2.21.

And the “glycan array binding signal (z-score)” value [7]?
The value was -0.303.

And the “glycan array binding signal (z-score)” value [8]?
Its value is -0.407.

What about the “glycan array binding signal (z-score)” value (Neu5Ac(a2-6)Gal) of the same binder?
The value was 0.474.

What about the “glycan array binding signal (z-score)” value [9] of the same binder?
The value was -0.171.

And the “glycan array binding signal (z-score)” value [10]?
Its value is -0.325.

And the “glycan array binding signal (z-score)” value [11]?
The value was -0.543.

And the “glycan array binding signal (z-score)” value [12]?
The value was -0.299.
